The source of these data is PubChem BioAssay (EPA / NIEHS).

Structures are written as SMILES. A structure can be active in one record and inactive in another. Active and inactive are the calls of the source. The calls were made as follows: active = hit-call score of the fitted dose curve at least 0.9, where 1 is the maximum; inactive = score below 0.9.

Read-out in test [1]: Monocyte Chemoattractant Protein-1 (MCP1), CCL2 (gene 6347)
Briefly: BSK_IMphg_MCP1: BioMAP Diversity Plus: IMphg Assay for Monocyte Chemoattractant Protein-1 (MCP1) Biomarker Activity (AID 2284253). The settings on record: primary human endothelial cells with macrophages. In outline: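 ELISA readout of MCP-1 at 24 hours in IMphg co-cultures of venular endothelial cells and macrophages, normalised to DMSO; parallel cultures stained with sulforhodamine B for overt cytotoxicity.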

Read-out in test [2]: Macrophage Inflammatory Protein-1 Alpha (MIP1a), CCL3 (gene 6348)
Briefly: BSK_IMphg_MIP1a: BioMAP Diversity Plus: IMphg Assay for Macrophage Inflammatory Protein-1 Alpha (MIP1a) Biomarker Activity (AID 2284255). The settings on record: primary human endothelial cells with macrophages. In outline: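 MIP-1a protein levels were quantified by ELISA after 24 h treatment of human endothelial cell–macrophage co-cultures, compared with DMSO. Parallel cultures were fixed with TCA and stained with 0.1% SRB to gauge overt cytotoxicity.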

Read-out in test [3]: Plasminogen activator inhibitor-1 (PAI1), SERPINE1 (gene 5054)
The test can be described thus: BSK_MyoF_PAI1: BioMAP Diversity Plus: MyoF Assay for Plasminogen activator inhibitor-1 (PAI1) Biomarker Activity (AID 2284256).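 As to outcome: PAI-1 protein level measured by ELISA in fibroblast cultures; PAI-1 read 24 h after compound addition.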 The settings on record: primary human lung fibroblasts. In a few lines:
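In this multiplexed primary-cell system, fibroblasts from human lung received compound for 24 h before ELISA detection of PAI-1; overt toxicity was checked by SRB (0.1%, TCA-fixed, 560 nm) in parallel wells.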

Read-out in another test: CD69, CD69 (gene 969)
The test can be described thus: BSK_IMphg_CD69: BioMAP Diversity Plus: IMphg Assay for CD69 Biomarker Activity (AID 2284257). The settings on record: primary human endothelial cells with macrophages. In a few lines:
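Readout is ELISA for CD69 in primary human venular endothelial cell/macrophage co-culture, taken at 24 h post-dosing. SRB staining of parallel cultures gauged overt cytotoxicity; signal increase versus DMSO defined activity.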

Read-out in test [4]: Eotaxin 3, CCL26 (gene 10344)
The test can be described thus: BSK_BF4T_Eotaxin3: BioMAP Diversity Plus: BF4T Assay for Eotaxin 3 Biomarker Activity (AID 2284258). The settings on record: primary human bronchial epithelial cells with fibroblasts. In a few lines:
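ELISA measurement of Eotaxin-3 after 24 h chemical exposure in a bronchial epithelial/dermal fibroblast co-culture, with DMSO as baseline. Parallel SRB staining (0.1% SRB after 10% TCA fixation, 560 nm) flagged overt cytotoxicity.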

Read-out in test [5]: Intercellular Adhesion Molecule 1 (ICAM1), ICAM1 (gene 3383)
Briefly: BSK_BF4T_ICAM1: BioMAP Diversity Plus: BF4T Assay for Intercellular Adhesion Molecule 1 (ICAM1) Biomarker Activity (AID 2284260). The settings on record: primary human bronchial epithelial cells with fibroblasts. In a few lines:
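ICAM-1 levels measured by ELISA after 24 h chemical treatment of bronchial epithelial cell/dermal fibroblast co-cultures, read against DMSO baseline. Overt cytotoxicity checked in parallel cultures by sulforhodamine B staining.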

Read-out in test [6]: Interleukin-8 (IL8), CXCL8 (gene 3576)
The test can be described thus: BSK_MyoF_IL8: BioMAP Diversity Plus: MyoF Assay for Interleukin-8 (IL8) Biomarker Activity (AID 2284261). The settings on record: primary human lung fibroblasts. In outline: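 DMSO-normalised, upward-fitted IL-8 ELISA signal; human lung fibroblasts, 24 h chemical treatment.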

Read-out in test [7]: Interleukin-8 (IL8), CXCL8 (gene 3576)
The test can be described thus: BSK_KF3CT_IL8: BioMAP Diversity Plus: KF3CT Assay for Interleukin-8 (IL8) Biomarker Activity (AID 2284254). The settings on record: primary human keratinocytes with fibroblasts. In outline: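 Using parallel SRB-stained cultures to flag overt toxicity, the study quantified IL-8 by ELISA in human keratinocyte–foreskin fibroblast co-cultures 24 h after dosing, with DMSO as negative control and baseline.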

Read-out in another test: CD90, THY1 (gene 7070)
The test can be described thus: BSK_BF4T_CD90: BioMAP Diversity Plus: BF4T Assay for CD90 Biomarker Activity (AID 2284262). The settings on record: primary human bronchial epithelial cells with fibroblasts. In a few lines: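 CD90 levels by ELISA after 24 h treatment of human bronchial epithelial cell/dermal fibroblast cultures, analysed versus DMSO. Overt cytotoxicity checked in parallel cultures by sulforhodamine B staining.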

On to `NC(=O)C(F)(F)C(F)(F)C(F)(F)C(F)(F)F`, for which the outcome in [1] was “inactive”; in [2], “inactive”; in test [3] it was “inactive”; in the test with CD69, CD69 (gene 969), “inactive”; in test [4] it was “inactive”; in [5], “inactive”. Besides, the result in test [6] was inactive.
For the compound `C=C(C)C(=O)OCC(F)(F)C(F)(F)C(F)(F)F`, the outcome in test [1] is “inactive”; in test [2], “inactive”; in test [3], “inactive”; with CD69, CD69 (gene 969) it was “inactive”; in test [4], “inactive”; in [5], “inactive”. In test [6], the result was inactive.
For the compound `CCCCC(CC)COP(=O)(O)OCC(CC)CCCC` (stereo not given), the result in test [7] was inactive.
On to `OCCCC(F)(F)C(F)(F)C(F)(F)F`, for which the outcome in test [1] was “inactive”; in test [2], “inactive”; in test [3], “inactive”; with CD69, CD69 (gene 969), “inactive”; in [4] it was “inactive”; in test [5], “inactive”. Also, the result in [6] was inactive.
Consider `CCCCOCCOCCOC(=O)CCCCC(=O)OCCOCCOCCCC`, for which the outcome in test [3] and in [6] was inactive.
For the compound `CCCCCCCCCCCCCCCC[N+](C)(C)Cc1ccccc1`, the concentration at half-maximal activity (AC50) in test [3] is 2.47 µM (active); in [6] it was 5.84 µM (active).
For `O=C(O)C(F)(F)C(F)(F)OC(F)(F)F`, the outcome was “inactive” in test [1]; “inactive” in test [2]; “inactive” in test [3]; “inactive” with CD69, CD69 (gene 969); “inactive” in [4]; “inactive” in [5]. For the same compound, the outcome in test [6] was “inactive”; with CD90, THY1 (gene 7070) it was “inactive”.
As to `OCC(F)(F)C(F)(F)C(F)(F)C(F)(F)C(F)(F)C(F)F`, the outcome was “inactive” in test [1]; “inactive” in test [2]; “inactive” in test [3]; “inactive” with CD69, CD69 (gene 969); “inactive” in [4]; “inactive” in [5]. For the same compound, the result in test [6] was inactive.
Turning to `CCCCCCC(C)OC(=O)CCCCC(=O)OC(C)CCCCCC` (stereo not given), the result in test [3] and in test [6] was inactive.
For `C#C[C@]1(O)CC[C@H]2[C@@H]3CCc4cc(OC)ccc4[C@H]3CC[C@@]21C`, the outcome in test [3] and in test [6] was inactive.
As to `C=CC(F)(F)C(F)(F)C(F)(F)C(F)(F)C(F)(F)C(F)(F)C(F)(F)C(F)(F)F`, the outcome in test [1] is “inactive”; in [2], “inactive”; in test [3], “inactive”; with CD69, CD69 (gene 969), “inactive”; in [4], “inactive”; in [5] it was “inactive”. Also, the outcome in test [6] was “inactive”; in the test with CD90, THY1 (gene 7070), “inactive”.
Turning to `FC(F)(F)C(F)(F)C(F)(F)CI`, the outcome in [1] is “inactive”; in test [2], “inactive”; in test [3], “inactive”; in the test with CD69, CD69 (gene 969), “inactive”; in test [4] it was “inactive”; in test [5], “inactive”. Also, the outcome in test [6] was “inactive”; with CD90, THY1 (gene 7070), “inactive”.
In the case of `CO[Si](OC)(c1ccccc1)c1ccccc1`, the half-maximal activity concentration (AC50) in test [3] is 30.5 µM (active). In test [6], the outcome was inactive.
Take `FC(F)(F)C(F)(F)C(F)(F)C(F)(F)C(F)(F)C(F)(F)C(F)(F)C(F)(F)CCS`: the outcome was “inactive” in test [1]; “inactive” in test [2]; “inactive” in test [3]; “inactive” in the test with CD69, CD69 (gene 969); “inactive” in test [4]; “inactive” in test [5]. The outcome in [6] was inactive.
With `FC(F)(F)C(F)(F)CNCC(F)(F)C(F)(F)F`, the outcome in test [1] was “inactive”; in test [2], “inactive”; in test [3] it was “inactive”; with CD69, CD69 (gene 969), “inactive”; in [4], “inactive”; in test [5], “inactive”. The result in [6] was inactive.
For `CC(CCl)OP(=O)(OC(C)CCl)OC(C)CCl` (stereo not given), the result in test [3] and in test [6] was inactive.
Take `CCN(CC)c1ccc2c(C)cc(=O)oc2c1`: the result in test [3] and in test [6] was inactive.
Take `O=C(O)C(F)(F)C(F)(F)C(F)(F)C(F)(F)F`: the outcome is “inactive” in test [1]; “inactive” in test [2]; “inactive” in test [3]; “inactive” with CD69, CD69 (gene 969); “inactive” in test [4]; “inactive” in test [5]. Moreover, the outcome in test [6] was inactive.
In the case of `Oc1ccc(Nc2ccccc2)cc1`, the AC50 in test [3] was 7.66 µM (active); in test [6], 3.97 µM (active).
Turning to `O=C(O)C(F)(F)C(F)(F)F`, the outcome in [1] is “inactive”; in test [2], “inactive”; in [3] it was “inactive”; with CD69, CD69 (gene 969) it was “inactive”; in [4] it was “inactive”; in [5] it was “inactive”. Moreover, the result in test [6] was inactive.
`CCc1c(Br)c(Br)c(Br)c(Br)c1Br`: the outcome in test [3] and in test [6] was inactive.
As to `CS(C)(=O)=O`, the outcome in test [3] and in test [6] was inactive.
Regarding `Nc1ccc([N+](=O)[O-])cc1O`, the result in test [3] and in [6] was inactive.
In the case of `CCc1ccc(C(c2ccc(CC)cc2)C(Cl)Cl)cc1`, the values for the concentration at half-maximal activity (AC50) in test [3] and in [6] were 31.1 µM (active) and 7.95 µM (active), respectively.
In the case of `C=CC/C=C/C/C=C/C/C=C/C`, the concentration at half-maximal activity (AC50) in test [3] was 0.016 µM (active). Further, in [6], the result was inactive.
With `FC(F)(F)C(F)(F)C(F)(F)C(F)(F)CCI`, the outcome in test [1] was “inactive”; in test [2] it was “inactive”; in [3], “inactive”; with CD69, CD69 (gene 969), “inactive”; in test [4] it was “inactive”; in test [5] it was “inactive”. Moreover, the result in test [6] was inactive. Further, in test [6], the AC50 was 5.95 µM (active).

As a reminder, the AC50 is the concentration giving half of the maximal activity seen.
